High-throughput results as filed in PubChem BioAssay.
SENP8 block-1 – blocks human SENP8 cleavage of Nedd8 substrate; Q96LD8; recombinant SENP8, Nedd8 substrate fluorescence; inhibition, % at 20 µM; hit rate 0.64% among 360,000; in the data active means inhibition mostly above about 40%, no sharp cut-off; inactive means mostly below about 27%
Target sequence (Q96LD8 whole entry, looked up): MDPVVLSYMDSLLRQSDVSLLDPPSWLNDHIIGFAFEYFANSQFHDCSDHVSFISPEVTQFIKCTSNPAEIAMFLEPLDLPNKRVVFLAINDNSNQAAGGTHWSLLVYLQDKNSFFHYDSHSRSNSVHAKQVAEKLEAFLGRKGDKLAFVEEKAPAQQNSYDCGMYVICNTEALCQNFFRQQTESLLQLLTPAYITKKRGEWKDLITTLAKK
PPC-1+TRAIL kill – compounds killing PPC-1 cancer cells with TRAIL present (potentiator screen, no TRAIL-free arm); cell killing (% activity), % at 4 µM or 5 µM; PPC-1 cells + TRAIL, ATPLite viability luminescence; hit rate 0.41% among 220,000;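 active means cell killing above 50% in the first pass at 4 µM, then a duplicate retest at 5 µM averaging 50% or more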
SENP6 block – blocks the human protease SENP6. inhibition, % at 10 µM. AID 2599. hit rate 1.8% among 330,000. Recombinant SENP6 catalytic domain, aminoluciferin luminescence;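 active means inhibition above about 50% at the single tested dose, limit read from the data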
C8 TRAIL sens – caspase-8 TRAIL sensitization; NB7+C8 cells + TRAIL, ATPlite viability luminescence; inhibition (viability loss, TRAIL sensitization), % at 10 µM; hit rate 1% among 360,000; AID 624354;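 active means compounds causing at least 50% loss of cell viability in the single-dose screen, relative to plate controls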
SENP7 block – inhibitors of human SENP7 protease. Q9BQF6. recombinant SENP7, Z-RLRGG-aminoluciferin luminescence, 40 min. inhibition, % at 5 µM. hit rate 1.5% among 330,000. AID 434973;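 active means inhibition above about 50% at the single test dose, limit read from the data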
SENP8 block-2 – blocks the human protease SENP8 | Q96LD8 | purified SENP8, Z-RLRGG-aminoluciferin cleavage, luminescence | inhibition, % at 10 µM | hit rate 1.2% among 330,000 | AID 2540; in the data active means inhibition above about 50%
SENP8 conf – human SENP8 inhibition, confirmed | shares compounds with SENP7 block | Recombinant SENP8, Z-RLRGG-aminoluciferin luminescence, 60 min | inhibition, % at 12.5 µM | hit rate 40% among 6,200 | AID 488912;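 active means mean inhibition across replicates above about 50%, limit read from the data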
SENP6 conf – human SENP6 inhibition, confirmed; shares compounds with SENP7 block; recombinant SENP6, Z-RLRGG-aminoluciferin luminescence; inhibition, % at 12.5 µM; hit rate 58% among 6,200; AID 488915
SENP7 confirm – confirmation of human SENP7 protease inhibitors; AID 488917; recombinant SENP7, Z-RLRGG-aminoluciferin luminescence, 40 min; inhibition, % at 12.5 µM; shares compounds with SENP7 block; hit rate 69% among 6,200
Casp3 select – caspase-3 inhibition (SENP selectivity assay); purified caspase-3, Z-DEVD-aminoluciferin luminescence, 60 min; shares compounds with SENP7 block; inhibition, % at 12.5 µM; hit rate 60% among 6,200;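 active means mean inhibition above about 50%, limit read from the data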
Target sequence (P42574 28-227 limits assumed): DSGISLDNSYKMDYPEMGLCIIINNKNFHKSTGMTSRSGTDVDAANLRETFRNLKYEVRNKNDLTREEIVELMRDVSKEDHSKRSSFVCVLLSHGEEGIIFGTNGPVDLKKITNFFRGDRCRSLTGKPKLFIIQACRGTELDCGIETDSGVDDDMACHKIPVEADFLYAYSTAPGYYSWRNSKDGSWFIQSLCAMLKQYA
Luc interf – luminescence interference (SENP counter-screen) | hit rate 39% among 6,200 | Pre-incubated SENP8/Z-RLRGG-aminoluciferin, luciferase luminescence interference | AID 488919 | inhibition, % at 12.5 µM | shares compounds with SENP7 block;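 active means mean inhibition above about 50% when retested at one dose, limit read from the data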
Of the large screens only hits and unclear results are named; the others gave an inactive call (follow-up assays come after a bar, where shown). Shown are actives, neighbours in structure and some others; about 3% of the full set was active somewhere.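 How the source made its calls, unless noted: active means mean inhibition above about 50% in the one-dose retest (limit read from the data); inactive means the rest.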

O=S(=O)(c1ccc(Nc2ccc(-c3ccc4c(c3)OCCO4)nn2)cc1)N1CCCC1	none
Cn1c2ccccc2c(=O)c2ccc(-c3ccc4c(c3)OCO4)cc21	SENP6 block 72.3, SENP7 block 72.9, SENP8 block-2 57.8 (no result: PPC-1+TRAIL kill) | SENP8 conf inactive | SENP6 conf 52.8 | SENP7 confirm 79.2 | Casp3 select 54.9 | Luc interf inactive
C/C(CC(=O)Nc1cccnc1)=N\NC(=O)c1ccc([N+](=O)[O-])c(Cl)c1	none
COc1cc2sc3cc(NCCCN4CCOCC4)ccc3c(=O)c2cc1OC	SENP6 block 69, SENP7 block 75 (no result: PPC-1+TRAIL kill) | SENP8 conf inactive | SENP6 conf inactive | SENP7 confirm inactive | Casp3 select inactive | Luc interf inactive
Cn1nc(/C=C/c2ccccc2)ccc1=O	SENP6 block 54.2, SENP7 block 57.8 | SENP8 conf inactive | SENP6 conf inactive | SENP7 confirm 75.7 | Casp3 select 76.5 | Luc interf 55.0
COc1ccc(NC(=O)CCC(=O)N(Cc2ccc(OC)c(OC)c2)c2nccs2)c(OC)c1	none (no result: PPC-1+TRAIL kill)
NC(=O)c1ccccc1NC(=O)c1ccccc1Cl	none
Cc1ccc(C(=O)COC(=O)c2cccc(NC(=O)c3ccc([N+](=O)[O-])cc3[N+](=O)[O-])c2)cc1	SENP6 block 67, SENP7 block 66 | SENP8 conf inactive | SENP6 conf inactive | SENP7 confirm 69 | Casp3 select inactive | Luc interf inactive
CCC(=O)Nc1cccc(-c2nnc(-c3cccc(NC(=O)CC)c3)o2)c1	none
COC(=O)Nc1ccc(OCc2ccccc2)cc1	SENP6 block 72.8 | SENP8 conf 52.9 | SENP6 conf 50.9 | SENP7 confirm 82.2 | Casp3 select 62.9 | Luc interf inactive
COc1cccc(C(=O)Nc2ccc(NC(C)=O)cn2)c1	none
CN(C)c1ncnc2c1ncn2[C@H]1CN(C2CCCC2)C[C@@H](CO)O1	none (no result: PPC-1+TRAIL kill, SENP6 block, SENP7 block, SENP8 block-2)
Cc1ccc2nc(/C(C#N)=C/c3ccc(O)c(O)c3)[nH]c2c1	SENP6 block 65.1 (no result: PPC-1+TRAIL kill) | SENP8 conf 54.2 | SENP6 conf inactive | SENP7 confirm 71.7 | Casp3 select inactive | Luc interf inactive
C(=NN1CCCCCC1)c1cccc2ccccc12	none (no result: PPC-1+TRAIL kill, SENP6 block, SENP7 block, SENP8 block-2)
Cc1ccc(Nc2nc(N)c3ccccc3n2)cc1C	C8 TRAIL sens 79, SENP7 block 92, SENP8 block-2 93 (no result: PPC-1+TRAIL kill) | SENP8 conf 94 | SENP6 conf 96 | SENP7 confirm 101 | Casp3 select 94 | Luc interf 96
CN1C(=O)/C(=C/c2ccc(C(=O)Nc3ccc(O)cc3C(=O)O)cc2)SC1=S	SENP6 block 93, SENP7 block 60, SENP8 block-2 96 (no result: PPC-1+TRAIL kill) | SENP8 conf 62 | SENP6 conf 97 | SENP7 confirm 70 | Casp3 select 98 | Luc interf inactive
CSc1ccccc1-c1nnc(-c2ccccc2)o1	SENP6 block 84.1, SENP7 block 82.8, SENP8 block-2 74.3 | SENP8 conf 66.5 | SENP6 conf 80.6 | SENP7 confirm 95.5 | Casp3 select 77.8 | Luc interf 61.6
Cc1ccc(-c2nc3ccc(C)cn3c2CC2CCCCC2)cc1	none (no result: PPC-1+TRAIL kill, SENP6 block, SENP7 block, SENP8 block-2)
Cc1cc(C)nc(NS(=O)(=O)c2ccc(Br)s2)c1	none
C/C(=N\N(C)C)C1=C(O)c2ccccc2C1=O	none
